# nsP2pro inh = blocks chikungunya virus nsP2 protease peptide cleavage. Potency, µM (highest dose often 24.9 µM), for the others: at the top dose activity change, negative = inhibition, usual class: inhibitors. FRET peptide cleavage, nsP2pro, fluorescence 1 h. actives 1.1% (n = 31,000); also: nearly all actives have a fitted effect of over 60% in size
#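 Purified recombinant nsP2pro (150 nM final) in 10 mM Tris-HCl pH 8.0 with 0.01% Tween 20 was preincubated 15 min at room temperature with compound (7 concentrations, up to 25 uM). FRET peptide 2 substrate (2.5 uM final) was then added; fluorescence was read after 1 h.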
# CHIKV nsP2 cell = secondary cell-based test for CHIKV nsP2 protease inhibitors | shares compounds with nsP2pro inh | cell-based CHIKV nsP2 protease reporter assay | Potency, µM (series often up to 51.1 µM), for inactives: top-dose activity change, negative = inhibition, most hits filed as inhibitors | actives 10% (n = 450) | AID 1964100; also: nearly all actives have a fitted effect of over 70% in size
# Target sequence (Q8JUX6 220-798 limits assumed): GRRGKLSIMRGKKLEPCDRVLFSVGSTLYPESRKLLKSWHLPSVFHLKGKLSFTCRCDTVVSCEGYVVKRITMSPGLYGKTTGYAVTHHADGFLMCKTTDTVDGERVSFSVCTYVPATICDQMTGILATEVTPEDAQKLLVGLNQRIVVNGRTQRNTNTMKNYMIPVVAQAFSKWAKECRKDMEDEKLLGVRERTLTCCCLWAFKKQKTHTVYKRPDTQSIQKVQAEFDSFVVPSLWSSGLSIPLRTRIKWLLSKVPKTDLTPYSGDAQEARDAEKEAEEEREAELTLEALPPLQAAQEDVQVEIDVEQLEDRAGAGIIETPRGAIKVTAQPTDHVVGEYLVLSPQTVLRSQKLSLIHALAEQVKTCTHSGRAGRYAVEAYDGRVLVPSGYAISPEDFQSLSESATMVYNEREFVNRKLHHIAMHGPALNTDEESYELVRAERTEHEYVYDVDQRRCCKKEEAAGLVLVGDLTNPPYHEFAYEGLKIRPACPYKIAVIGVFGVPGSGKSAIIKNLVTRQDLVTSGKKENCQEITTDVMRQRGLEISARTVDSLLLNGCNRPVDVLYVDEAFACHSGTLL
# NSP2 full ctr = inhibits full-length CHIKV NSP2 enzyme; shares compounds with nsP2pro inh; Full-length CHIKV NSP2 protease enzymatic counterscreen; Potency, µM (highest dose often 50.7 µM), without a hit: at the top dose activity change, negative = inhibition, most hits filed as inhibitors; actives 39% (n = 410); AID 1964101; also: nearly all actives have a fitted effect of over 65% in size
# Furin counter = human furin inhibition, counterscreen for nsP2pro inhibitors | shares compounds with nsP2pro inh | actives 6% (n = 410) | Potency, µM (series often up to 50.6 µM), without a hit: at the top dose activity change, negative = inhibition, hits mostly inhibitors | Recombinant human furin enzymatic counterscreen, fluorogenic substrate
# nsP2 NS23 pep = nsP2pro inhibition on native NS2/3 peptide substrate; shares compounds with nsP2pro inh; Purified CHIKV nsP2 protease, endogenous NS2/3 peptide cleavage; Potency, µM (top dose mostly 51 µM), without a hit: at the top dose activity change, negative = inhibition, actives largely listed as inhibitors; actives 34% (n = 410); also: nearly all actives have a fitted effect of over 55% in size
# Papain cs = selectivity counter-screen for CHIKV nsP2 protease inhibitors: papain. shares compounds with nsP2pro inh. Potency, µM (series often up to 51 µM), without a hit: at the highest dose activity change, negative = inhibition, usual class: inhibitors. purified papain protease activity, enzymatic inhibition. actives 5% (n = 410)
# nsP2pro conf qHTS = CHIKV nsP2 protease inhibition, confirmatory qHTS | shares compounds with nsP2pro inh | CHIKV nsP2 protease enzymatic activity, qHTS | Potency, µM (highest dose often 25.5 µM), for inactives: at the top dose activity change, negative = inhibition, actives largely listed as inhibitors | actives 43% (n = 410); also: nearly all actives have a fitted effect of over 75% in size
# HCV NS3 counter = inhibits HCV NS3/4A protease in an nsP2pro selectivity counterscreen; shares compounds with nsP2pro inh; HCV NS3/4A protease biochemical counterscreen; Potency, µM (doses to about 50.9 µM), actives largely listed as inhibitors; actives 20% (n = 410); AID 1964106; also: nearly all actives have a fitted effect of over 55% in size
# * hit, by the source's call; i = inactive; ? = inconclusive; [ ] = remark or other dose. The entries come from a sample that favours hits as a whole. Calls follow the shape of the full dose curve. % is scaled to controls: 0 for no effect and ±100 for the full control effect; potency is read from the fitted curve at half-maximal effect.
SMILES,nsP2pro inh,others
C=C(CO)C(=O)O[C@H]1C[C@@]23O[C@@H]2CC/C(=C/[C@H]2OC(=O)C(=C)[C@H]12)CO[C@H]3O,?,CHIKV nsP2 cell=12%[33.5 µM];NSP2 full ctr=?;Furin counter=-1%[33.5 µM];nsP2 NS23 pep=?;Papain cs=-7%[33.5 µM];nsP2pro conf qHTS=-38%[16.7 µM];HCV NS3 counter=?
COC(=O)c1ccc(OC(C)=O)c2ncccc12,i,
CN(C)CCc1c[nH]c2ccc(CS(=O)(=O)N3CCCC3)cc12,-12%,
O=C(OC[C@H]1O[C@@H](Oc2ccccc2COC(=O)C2(O)C=CCCC2O)[C@H](O)[C@@H](O)[C@@H]1O)c1ccccc1 (stereo not given in full),60%[10 µM],
FC(F)(F)c1ccccc1-c1nc(NCc2ccc(-c3cccnc3)cc2)c2[nH]cnc2n1,5%,
Cc1ccc(-c2cc(C(=O)N3CC[S+](=O)([O-])CC3)c3ccccc3n2)cc1C,5%,
O=C1N(C2CCCCC2)C[C@H]2CN(S(=O)(=O)c3ccccc3)CCN12,4%[39.2 µM],
Fc1ccc2nc(CCC#Cc3ccccn3)cn2c1,?,CHIKV nsP2 cell=-3%;NSP2 full ctr=11%;Furin counter=-6%;nsP2 NS23 pep=2%;Papain cs=11%;nsP2pro conf qHTS=3%;HCV NS3 counter=i
COc1ccc(C(=O)Nc2ccc(N(C)Cc3ccccc3)c(C(=O)O)c2)cc1,5µM*,CHIKV nsP2 cell=-7%;NSP2 full ctr=5.2µM*;Furin counter=?;nsP2 NS23 pep=13µM*;Papain cs=-4%;nsP2pro conf qHTS=8µM*;HCV NS3 counter=3.3µM*
CCc1c(C)nc2c(-c3cnn(-c4cc(CO)ccn4)c3)c[nH]n2c1=O,i,
COC1(C[S@@](=O)c2ccccc2)CCN(CCc2c[nH]c3ccc(F)cc23)CC1,?,CHIKV nsP2 cell=49%;NSP2 full ctr=-9%;Furin counter=-2%;nsP2 NS23 pep=-18%;Papain cs=0%;nsP2pro conf qHTS=-18%;HCV NS3 counter=i
C=C1C(=O)OC2CC3(C)C(CC12)C(C)=CC(O)C3OC(C)=O (stereo not given),126%,
Cc1cccc(OCC(=O)c2ccc3c(c2)N(C(C)C(=O)N2CCOCC2)C(=O)CO3)c1C (stereo not given),i,
COc1ccc(-c2noc(CC(=O)O)c2-c2ccc(OC)cc2)cc1,-4%,
Cc1ccsc1[C@@H]1CCN(Cc2ccc(-c3ccn[nH]3)o2)C[C@H]1O,3.5µM*,CHIKV nsP2 cell=?;NSP2 full ctr=?;Furin counter=0%;nsP2 NS23 pep=?;Papain cs=-3%;nsP2pro conf qHTS=8µM*;HCV NS3 counter=?
O=C(Nc1cccc(C(F)(F)F)c1)c1cnn(-c2cccc(F)c2)c1C1CCNCC1,8.9µM*,CHIKV nsP2 cell=114%;NSP2 full ctr=12µM*;Furin counter=-7%;nsP2 NS23 pep=?;Papain cs=3%;nsP2pro conf qHTS=?;HCV NS3 counter=7.3µM*
Cc1cc(N[S+](=O)([O-])c2cc3c(cc2Cl)CCC(=O)N3)ccc1Cl,i,
COc1ccc(NC(=O)C(OC(=O)CNC(=O)c2ccccc2)c2ccccc2)c(C)c1 (stereo not given),-4%,
C=C1/C(=C/C=C2\CCC[C@]3(C)[C@@H]([C@H](C)CC[C@@H](O)C(C)C)CC[C@@H]23)C[C@@H](O)C[C@@H]1O,-16%,
CC(C)CN1CCN(C(=O)CC2CCN(S(C)(=O)=O)C2)CC1 (stereo not given),0%,
Cc1ccc(NC(=O)c2cnn3c(-c4ccccc4)cc(C)nc23)cc1,i,
COc1ccc(-c2nc(-c3ccccc3)c(NCc3ccccc3)o2)cc1,7%[5.1 µM],
O=C(NCC(=O)N1CCCCC1)Nc1ccc2nnsc2c1,13%,
COc1ccc(N2CCN(C(c3ccccc3)c3nnc(-c4ccccc4Cl)o3)CC2)cc1 (stereo not given),?,CHIKV nsP2 cell=?
CC(C)CNC(=O)c1cc(-c2ccsc2)nc2c1cnn2C,i,
